From PubChem BioAssay (NCATS) come the findings set out here.

The nature of test [1]: Quantitative High-Throughput drug screen in 47 multiple myeloma cell lines against the NCATS MIPE library collection: KMM1_JCRB cell viability assay (AID 1918960). Further: nearly all actives have a fitted effect of over 30% in size. Further: potency means the concentration at half of the fitted maximal effect. Summed up:
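Here, 48 h treatment with MIPE 4.0 agents at 37 °C preceded an ATP luminescence read. Plating density was 500 cells per well.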

The nature of test [2]: Quantitative High-Throughput drug screen in 47 multiple myeloma cell lines against the NCATS MIPE library collection: Karpas417_ECACC cell viability assay (AID 1918961). Further: potency means the concentration at half of the fitted maximal effect. Particulars: Karpas417 myeloma viability, CellTiter-Glo ATP luminescence, 48 h; viability (% of DMSO): at 45.8 µM (top of the series). The essentials: (§1)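 We plated 500 myeloma cells per well, pinned in MIPE 4.0 compounds, and incubated for 48 hours at 37C. ATP was then quantified with CellTiter-Glo, with DMSO and media-only wells defining 100% and 0%.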
(In ATP-based viability assays light output follows the ATP content of the culture.)

A short description of test [3]: Quantitative High-Throughput drug screen in 47 multiple myeloma cell lines against the NCATS MIPE library collection: KHM11_PLB cell viability assay (AID 1918962). Further: potency means the concentration at half of the fitted maximal effect; nearly all actives have a fitted effect of over 35% in size. The essentials: (§2)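 Primary qHTS used for cherry-picking: cells at 500/well, library compounds for 48 h (37C, 5% CO2), luminescent ATP assay.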
Test [4] is described as follows: Quantitative High-Throughput drug screen in 47 multiple myeloma cell lines against the NCATS MIPE library collection: JIM1_ECACC cell viability assay (AID 1918964; further: potency means the concentration at half of the fitted maximal effect). Summed up: (§3)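 Inhibition of cell viability is measured here. Each line was plated at 500 cells per well, treated with MIPE 4.0 drugs, kept 48 hours at 37C, then assayed for ATP content by CellTiter-Glo luminescence.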

Test [5] is described as follows: Quantitative High-Throughput drug screen in 47 multiple myeloma cell lines against the NCATS MIPE library collection: INA6_PLB cell viability assay (AID 1918965; further: potency means the concentration at half of the fitted maximal effect; nearly all actives have a fitted effect of over 55% in size). Summed up: as §1
A short description of test [6]: Quantitative High-Throughput drug screen in 47 multiple myeloma cell lines against the NCATS MIPE library collection: JJN3_DSMZ cell viability assay (AID 1918966; further: potency means the concentration at half of the fitted maximal effect; nearly all actives have a fitted effect of over 50% in size). The essentials: as §3
Test [7] in a line: Quantitative High-Throughput drug screen in 47 multiple myeloma cell lines against the NCATS MIPE library collection: Karpas25_ECACC cell viability assay (AID 1918968; further: potency means the concentration at half of the fitted maximal effect; nearly all actives have a fitted effect of over 35% in size). The essentials: as §3
The nature of test [8]: Quantitative High-Throughput drug screen in 47 multiple myeloma cell lines against the NCATS MIPE library collection: KMS27_JCRB cell viability assay (AID 1918970). Further: nearly all actives have a fitted effect of over 30% in size. Further: potency means the concentration at half of the fitted maximal effect. The following applies: KMS27 myeloma cells, CellTiter-Glo ATP viability, 48 h; viability (% of DMSO): at 45.8 µM (top of the series). The essentials:
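Each line is seeded at 500 cells per well and treated with library compounds for 48 hours under 37 °C, 5% CO2. CellTiter-Glo is then added for 5 min at room temperature before median relative luminescence is recorded.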

The nature of test [9]: Quantitative High-Throughput drug screen in 47 multiple myeloma cell lines against the NCATS MIPE library collection: KMS12PE_JCRB cell viability assay (AID 1918972). Further: nearly all actives have a fitted effect of over 30% in size. Further: potency means the concentration at half of the fitted maximal effect. The essentials:
as §1

A short description of test [10]: Quantitative High-Throughput drug screen in 47 multiple myeloma cell lines against the NCATS MIPE library collection: KMS20_JCRB cell viability assay (AID 1918973). Further: potency means the concentration at half of the fitted maximal effect; nearly all actives have a fitted effect of over 45% in size. The essentials:
as §3

Test [11] in a line: Quantitative High-Throughput drug screen in 47 multiple myeloma cell lines against the NCATS MIPE library collection: KMS21BM_JCRB cell viability assay (AID 1918974). Further: potency means the concentration at half of the fitted maximal effect. Particulars: ATP luminescence, 48 h; viability: at 45.8 µM (top of the series). Summed up:
as §3

Test [12] is described as follows: Quantitative High-Throughput drug screen in 47 multiple myeloma cell lines against the NCATS MIPE library collection: MOLP8_DSMZ cell viability assay (AID 1918977). Further: potency means the concentration at half of the fitted maximal effect; nearly all actives have a fitted effect of over 45% in size. The essentials: (§4)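 Plated at 500 cells per well, myeloma lines received MIPE 4.0 compounds by pin tool. Following 48 h culture at 37 °C, CellTiter-Glo luminescence gave viability relative to DMSO and media-only controls.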

The nature of test [13]: Quantitative High-Throughput drug screen in 47 multiple myeloma cell lines against the NCATS MIPE library collection: JIM3_ECACC cell viability assay (AID 1918963; further: potency means the concentration at half of the fitted maximal effect; nearly all actives have a fitted effect of over 35% in size). Summed up:
as §2

The nature of test [14]: Quantitative High-Throughput drug screen in 47 multiple myeloma cell lines against the NCATS MIPE library collection: H1112_PLB cell viability assay (AID 1918967; further: potency means the concentration at half of the fitted maximal effect; nearly all actives have a fitted effect of over 30% in size). Summed up: as §3
Test [15] is described as follows: Quantitative High-Throughput drug screen in 47 multiple myeloma cell lines against the NCATS MIPE library collection: KMS12BM_JCRB cell viability assay (AID 1918971). Further: potency means the concentration at half of the fitted maximal effect; nearly all actives have a fitted effect of over 35% in size. The essentials: (§5)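 CellTiter-Glo luminescence (ATP) after 48 h compound exposure, 37C/5% CO2; 500 cells/well; MIPE 4.0 approved/investigational drugs pinned in; DMSO = 100%, media only = 0% viability.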

A short description of test [16]: Quantitative High-Throughput drug screen in 47 multiple myeloma cell lines against the NCATS MIPE library collection: KMS26_JCRB cell viability assay (AID 1918975). Further: potency means the concentration at half of the fitted maximal effect; nearly all actives have a fitted effect of over 45% in size. Summed up: as §5
Test [17] is described as follows: Quantitative High-Throughput drug screen in 47 multiple myeloma cell lines against the NCATS MIPE library collection: MMM1_PLB cell viability assay (AID 1918976). Summed up:
as §4

The nature of test [18]: Quantitative High-Throughput drug screen in 47 multiple myeloma cell lines against the NCATS MIPE library collection: NCIH929_DSMZ cell viability assay (AID 1918978). Summed up:
as §4

Test [19] in a line: Quantitative High-Throughput drug screen in 47 multiple myeloma cell lines against the NCATS MIPE library collection: OCIMY1_PLB cell viability assay (AID 1918979). Further: nearly all actives have a fitted effect of over 35% in size. Further: potency means the concentration at half of the fitted maximal effect. Summed up: as §4
The nature of test [20]: Quantitative High-Throughput drug screen in 47 multiple myeloma cell lines against the NCATS MIPE library collection: Karpas620_DSMZ cell viability assay (AID 1918959). Further: nearly all actives have a fitted effect of over 30% in size. The essentials: as §2

Inconclusive results are not listed. The source made the active and inactive calls. The call rests on the fitted dose curve; in most records, active means well fitted curve in the direction sought with a large enough effect; inconclusive means small, poorly fitted or top-dose-only effect, or another doubt; inactive means no such curve, though single readings can be large; an effect the other way counts as inactive or inconclusive.

For the molecule `Cn1c(Nc2ccc(C(F)(F)F)cc2)nc2cc(Oc3ccnc(-c4ncc(C(F)(F)F)[nH]4)c3)ccc21`, the Potency is 16.6 µM (active) in test [1]; 4.18 µM (active) in [2]; 18.7 µM (active) in test [3]; 9.35 µM (active) in [4]; 20.9 µM (active) in test [5]; 16.6 µM (active) in test [6]. In addition, the Potency in [7] was 3.72 µM (active); in [8] it was 14.8 µM (active); in test [9], 5.26 µM (active); in test [10] it was 11.8 µM (active); in [11], 5.9 µM (active); in test [12], 6.62 µM (active).

For `CCc1c(O)cc(O)c(C(=O)c2ccc(OCCN3CCOCC3)c(OC)c2)c1CC(=O)N(CCOC)CCOC`, the Potency is 0.935 µM (active) in test [1]; 0.469 µM (active) in test [3]; 0.833 µM (active) in test [13]; 0.59 µM (active) in [5]; 0.935 µM (active) in test [6]; 14.8 µM (active) in test [14]. Also, the Potency is 0.526 µM (active) in test [7]; 1.05 µM (active) in [15]; 0.526 µM (active) in [10]; 0.833 µM (active) in [16]; 1.48 µM (active) in [17]; 0.662 µM (active) in [12]. In addition, the figures for the Potency in test [18] and in test [19] were 1.05 µM (active) and 16.6 µM (active), respectively. The Potency result in test [2] is “inactive”.

For the molecule `C[C@]12C=CC(=O)N[C@@H]1CC[C@H]1[C@H]3CC[C@@H](C(=O)Nc4cc(C(F)(F)F)ccc4C(F)(F)F)[C@@]3(C)CC[C@@H]12`, the Potency entry in test [20], in [8], in [9] and in [19] was “inactive” in each case. The Potency in [6] was 18.7 µM (active); in test [14], 13.2 µM (active); in test [7], 11.8 µM (active); in test [15], 20.9 µM (active).

`O=c1c(O)c(-c2ccc(O)c(O)c2)oc2cc(O)ccc12`: the Potency was 5.9 µM (active) in test [1]; 13.2 µM (active) in [3]; 13.2 µM (active) in [13]; 7.43 µM (active) in [5]; 20.9 µM (active) in [6]; 26.4 µM (active) in test [14]. Besides, the Potency in [7] is 8.33 µM (active); in test [15] it was 26.4 µM (active); in test [17], 26.4 µM (active); in test [12] it was 18.7 µM (active); in test [18] it was 18.7 µM (active); in [19] it was 23.5 µM (active).

Regarding `COc1ccc(C[C@@H](C)[C@@H](C)Cc2ccc(OC)c(OC)c2)cc1OC`, the Potency in [1] was 0.235 µM (active); in test [13], 0.418 µM (active); in test [5], 0.662 µM (active); in test [6], 0.833 µM (active); in test [14] it was 0.296 µM (active); in test [7] it was 0.662 µM (active). Moreover, the Potency in test [8] is 0.166 µM (active); in test [15], 0.662 µM (active); in [9], 0.372 µM (active); in test [10] it was 2.35 µM (active); in [16], 0.59 µM (active); in test [17] it was 5.9 µM (active). In addition, the Potency in test [12] is 2.96 µM (active); in test [18], 1.87 µM (active).

With `Cc1ccc(-n2[nH]c(C)c(N=Nc3cccc(-c4cccc(C(=O)O)c4)c3O)c2=O)cc1C`, the Potency result in test [1] and in test [9] was “inactive” each time. Moreover, the Potency in test [4] was 13.2 µM (active); in test [5], 23.5 µM (active); in test [14], 20.9 µM (active); in test [15], 23.5 µM (active); in [17], 20.9 µM (active); in test [12], 23.5 µM (active).
